# PubChem BioAssay
# Calls of active or inactive are those of the source.
# Legend:
# Albumin (Bos taurus) = Albumin (Bos taurus) (UniProt P02769); experiment: compounds binding labelled BSA control protein – biochemical, small-molecule microarray, Alexa647 label, 635/667 nm fluorescence, artefact control for SMM control protein annotation, profiling panel (AID 1118); conditions: BSA-A647 binding, fluorescence 635 nm, higher = more signal;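 note: score merges 667 nm emission intensity and signal-to-noise per printed compound spot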
# Sequence of Albumin (Bos taurus) (P02769 whole entry, looked up): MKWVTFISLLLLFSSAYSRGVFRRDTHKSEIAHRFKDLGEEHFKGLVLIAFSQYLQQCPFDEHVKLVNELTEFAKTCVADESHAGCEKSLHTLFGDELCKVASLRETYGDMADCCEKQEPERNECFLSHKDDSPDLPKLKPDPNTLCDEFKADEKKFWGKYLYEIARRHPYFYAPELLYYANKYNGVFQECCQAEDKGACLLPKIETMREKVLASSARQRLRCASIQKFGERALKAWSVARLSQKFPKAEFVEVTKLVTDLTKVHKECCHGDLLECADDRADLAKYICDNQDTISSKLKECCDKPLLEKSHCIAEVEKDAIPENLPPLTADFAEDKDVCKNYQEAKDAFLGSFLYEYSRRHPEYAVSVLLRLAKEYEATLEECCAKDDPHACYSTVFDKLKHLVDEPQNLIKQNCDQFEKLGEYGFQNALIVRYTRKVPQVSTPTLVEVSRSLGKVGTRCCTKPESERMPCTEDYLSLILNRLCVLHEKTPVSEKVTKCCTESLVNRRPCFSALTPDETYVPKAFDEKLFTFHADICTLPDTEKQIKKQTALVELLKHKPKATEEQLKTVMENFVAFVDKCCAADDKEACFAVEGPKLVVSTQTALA
# [1] = probe aXIP binding to arrayed compounds – biochemical, NeuroSMM set, 635/667 nm fluorescence, primary screen (AID 1119); conditions: small-molecule microarray, higher = more signal, called active from +8 up or from −8 down;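 note: probe is the protein aXip251-270 applied at 1 µg/mL to compound-printed slides; binding of probe to printed compounds measured as 667 nm fluorescence plus signal to noise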
# [2] = probe aNOTCH3 binding on compound microarray – biochemical, small-molecule microarray, 635/667 nm fluorescence, primary screen (AID 1120); conditions: higher = more signal;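 note: probe is a biotin-tagged antibody raised against NOTCH3 rather than NOTCH3 protein; score merges spot fluorescence near 667 nm with spot signal to noise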
# [3] = probe aNOTCH2 binding on compound microarray – biochemical, small-molecule microarray, 635/667 nm fluorescence, primary screen (AID 1121); conditions: higher = more signal;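 note: score merges feature fluorescence read at 667 nm with its signal to noise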
# [4] = target: Carbonic anhydrase 2 (Homo sapiens) (UniProt P00918); experiment: compounds binding carbonic anhydrase 2 – biochemical, small-molecule microarray, Alexa647-labelled CAII, profiling panel (AID 1122); conditions: CAII-A647 binding fluorescence, higher = more signal
# [5] = COS7 lysate on small-molecule microarray, probe aHis, 635 nm (AID 1123); conditions: COS7 cell lysate, fluorescence, higher = more signal;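 note: z-score combines 667nm fluorescence intensity with signal-to-noise per printed compound spot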
# [6] = probe aLAP1 signal on lysate-treated microarray – cell lysate, small-molecule microarray, COS7 lysate, primary screen (AID 1124); conditions: probe aLAP1, fluorescence, higher = more signal;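 note: lysate comes from COS7 cells expressing LAP1 and is applied at 0.3 µg/mL; score merges spot fluorescence near 667 nm with signal-to-noise over triplicate slides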
# Sam68 (KHDRBS1) = experiment: compounds binding KHDRBS1 protein – biochemical, small-molecule microarray, 635 nm fluorescence, primary screen (AID 1125); conditions: higher = more signal;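 note: score merges 667 nm channel intensity with signal to noise over triplicate slides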
# [7] = tested on: Chordin-like protein 2 (CHRDL2); experiment: compounds binding chordin-like 2 – biochemical, small-molecule microarray, 635 nm fluorescence, primary screen (AID 1126); conditions: fluorescence 635 nm, higher = more signal;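 note: printed compound slides probed with Chrdl2 protein at 4 µg/mL for 1 h at 4 C; score merges 667 nm emission intensity with signal to noise over three replicate slides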
# [8] = target: Concanavalin-A (Canavalia ensiformis) (UniProt P02866); experiment: compounds binding concanavalin A lectin – biochemical, small-molecule microarray, Alexa647 label, 635 nm, artefact control for SMM control protein annotation, primary screen (AID 1127); conditions: ConA-A647 binding fluorescence, higher = more signal;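 note: z combines 667 nm emission intensity with signal-to-noise across three replicate slides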
# Sequence of Concanavalin-A (Canavalia ensiformis) (P02866 whole entry, looked up): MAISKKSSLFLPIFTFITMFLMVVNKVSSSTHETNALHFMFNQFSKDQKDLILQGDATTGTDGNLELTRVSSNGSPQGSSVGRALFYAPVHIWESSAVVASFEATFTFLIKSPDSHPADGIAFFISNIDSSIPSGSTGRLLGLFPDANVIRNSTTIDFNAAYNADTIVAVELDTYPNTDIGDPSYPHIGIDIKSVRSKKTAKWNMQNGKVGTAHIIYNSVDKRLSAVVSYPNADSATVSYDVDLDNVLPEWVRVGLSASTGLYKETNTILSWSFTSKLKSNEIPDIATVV
SMILES,composite z-score (Albumin (Bos taurus)),composite Z-score [1],composite z-score [2],composite z-score [3],composite z-score [4],composite z-score [5],composite z-score [6],composite z-score (Sam68 (KHDRBS1)),composite z-score [7],composite z-score [8]
COc1ccc([Si](C)(C)[C@@H]2[C@@H](CC(=O)N(CCO)Cc3ccccc3)O[C@]3(C(=O)N(Cc4cccc(N5CCC5=O)c4)c4ccccc43)[C@H]2C)cc1,0.047,0.0923 (inactive),-0.0647,-0.0916,0.401,2.49,1.95,1.05,0.9,0.902
O=C1O[C@@H](c2ccccc2)[C@@H](c2ccccc2)N2[C@@H](c3ccccc3OCCO)[C@]3(C(=O)Nc4ccc(C#CC5=CCCCC5)cc43)[C@@H](C(=O)O)[C@H]12,0.664,-0.114 (inactive),0.0563,-0.0391,0.549,1.67,0.659,1.33,-0.241,1.08
COc1cc(CO)cc(I)c1O[C@H]1C=C(C(=O)NCCO)C[C@@H](N(CC2CCCCC2)C(=O)c2cc3ccccc3oc2=O)[C@@H]1O,-0.0129,0.577 (inactive),0.0158,-0.12,-0.0979,0.14,0.379,-0.461,0.538,0.358
CC(C)(C)OC(=O)CC[C@]1(C(=O)NCCN2CCOCC2)N=C(c2ccc(OCCCO)cc2)O[C@H]1c1ccccc1CN=[N+]=[N-],0.433,0.192 (inactive),0.145,-0.057,0.865,2.05,0.663,1.32,-1.1,0.922
COCCOC(=O)N1C(=O)[C@@]2(c3ccccc31)[C@H](C(=O)N1CCc3cc(OC)c(OC)cc3C1)[C@H]1C(=O)O[C@H](c3ccccc3)[C@H](c3ccccc3)N1[C@@H]2c1ccccc1OCCO,0.484,0.497 (inactive),0.0556,-0.0607,0.441,1.24,0.0221,1.3,0.107,1.17
CO[C@H]1O[C@H](CO)[C@@H](OC(=O)Nc2ccc3c(c2)OCO3)[C@H](OC(=O)Nc2ccccc2)[C@@H]1OC(=O)Nc1ccccc1,0.792,0.0474 (inactive),-0.004,-0.0952,0.743,3,0.982,1.29,-0.0509,1.09
CO[C@H]1O[C@H](CO)[C@@H](OC(=O)CCc2ccccc2)[C@@H]2OC(=O)[C@H](Cc3cccc(Br)c3)C/C=C/C[C@@H](Cc3cccc(Br)c3)C(=O)O[C@@H]12,0.803,0.258 (inactive),-0.15,-0.114,0.76,1.04,0.0054,0.7,-1.41,0.014
COc1ccc([Si](C)(C)[C@@H]2[C@@H](CCO)O[C@]3(C(=O)N(Cc4ccc(NC(=O)[C@H](C)O)cc4)c4ccccc43)[C@H]2C)cc1,0.762,0.423 (inactive),-0.0288,-0.127,0.348,1.42,-0.0561,1.32,-0.0817,1.08
C=CC(=O)O[C@@H](Cc1ccccc1)[C@H]1C2C=CCCC=C2CN1Cc1cccc(Cl)c1 (stereo not given in full),-0.421,0.565 (inactive),-0.0057,-0.112,-0.794,-0.323,-0.454,-2.7,-0.605,-0.965
C[C@H]1COC(=O)[C@H](Cc2ccccc2)NC(=O)[C@@H](C)COC(=O)[C@H](Cc2ccccc2)NC1=O,0.732,0.0705 (inactive),-0.0377,-0.0967,0.447,0.612,0.275,1.27,0.845,0.892
C=C(COC)/C(=C/C[C@@H](OC(=O)c1ccncc1)c1ccc(OCCO)cc1)c1cc(C(=O)OC)ccc1OC,0.655,0.345 (inactive),0.0631,-0.0784,0.655,1.61,0.482,1.3,-0.0659,1.06
O=C1C[C@@](C(=O)NC2CC2)(c2ccc([N+](=O)[O-])cc2)[C@@H](c2ccc(CO)cc2I)N1CC12CC3CC(CC(C3)C1)C2,-0.344,0.381 (inactive),0.0538,-0.19,0.473,1.64,2.12,1.12,0.224,1.1
O=C1C2C=CC(C(O)C#Cc3ccccc3)N(Nc3ccccc3)C2C(=O)N1c1ccccc1 (stereo not given),0.812,0.634 (inactive),-0.0077,-0.0176,0.812,1.94,0.435,0.432,-0.575,-0.414
N#Cc1ccc(NN2C(C(O)CCc3ccccc3)C=CC3C(=O)N(c4ccccc4)C(=O)C32)cc1 (stereo not given),1.06,0.265 (inactive),0.123,0.0532,0.745,2.21,0.647,0.924,-0.794,0.831
Cc1ccc(S[C@]2(C(=O)NCCCN(C)C)CC(=O)N(Cc3ccccc3)[C@@H]2c2ccc(CO)cc2I)cc1,0.717,0.35 (inactive),0.0762,-0.0771,0.688,2,0.755,-0.381,-0.855,0.362
CC(C)[Si]1(C(C)C)OCc2cc(C3CC3)nc(-c3ccccc3)c21,-0.613,-0.536 (inactive),-0.295,-0.12,0.112,-0.57,-0.683,-0.124,-0.161,-0.26
